Measured values: PubChem BioAssay AID1347433 (National Center for Advancing Translational Sciences (NCATS), 2020)
Inconclusive results are not listed. Unmarked numbers belong to inactive results. Active and inactive are the calls of the source. Calls follow the shape of the dose curve; as a rule, active = well fitted curve in the direction sought with a large enough effect; inconclusive = small, poorly fitted or top-dose-only effect, or another doubt; inactive = no such curve, though single readings can be large or run the other way.

target: Single-stranded DNA cytosine deaminase (Homo sapiens) (UniProt Q9GZX7); assay: Confirmatory (Round 2) qHTS assay for inhibitors of Activation Induced Cytidine Deaminase (AID): AID signals; conditions: AID deamination FRET-based fluorescence assay with UDG, 4 h; series mostly up to 78.4 µM; activity, negative = inhibition: at the top concentration
Source text: Assay Provider (PI) Patricia Gearhart Ph.D. National Institute on Aging National Institute of Health (NIH), Bethesda, MD Assay Provider (PI) Rahul Kohli Ph.D. Perelman School of Medicine University of Pennsylvania, Philadelphia, PA Activation-Induced Deaminase (AID) is a cytosine deaminase which converts cytosine into uracil within stretches of ssDNA. The presence of uracil in DNA initiates a cascade of mutagenic DNA repair to introduce point mutations and DNA double strand breaks. Specific targeting of AID to the immunoglobulin heavy chain loci (Igh) promotes mutagenesis in the antibody variable region for somatic hypermutation (SHM) or switch regions leading to class switch recombination (CSR). However, AID also plays a role in accumulating unnecessary mutations across the genome. Mis-targeting of AID results in the initiation of tumor development and leads to greater drug resistance among cancer cells when continually expressed. To identify an AID inhibitor, a small molecule library will be screened in collaboration with NCATS core facility at NIH. To confirm biological function, inhibitors will be examined in an in vitro murine B-cell activation assay and subsequent secondary validation screens. Top molecules will be further screened to identify inhibitory efficacy against a wild type primary splenocytes assay. Using these approaches, we hope to identify a small molecule with great efficacy and low toxicity for use as a molecular probe to further characterize AID's intricacies, or even as a therapeutic. A FRET based analysis of cytosine deamination, was developed to identify potential inhibitors of AID catalytic activity. This screen has two signal output, Read 1 evaluates the AID inhibition response. The second readout (Read 2) evaluates UDG response and is uses as a counterscreen to exclude false positive inhibitors. Inhibition in AID and inactivity in the UDG signal is the desired outcome for this assay.
PROTOCOL TABLE SEQUENCE No. (e.g., 1, 2, 3, etc.); PARAMETER (e.g., Cells, Incubation, Reagent, etc.); VALUE; DESCRIPTION 1a; Reagent; 3 uL; [4/3x] 1 uM AID/2.67 U/mL UDG 1b; Reagent; 3 uL; 2 U/mL UDG 1c; Reagent; 3 uL; 1 uM AID 2a; Compound; 46 nL; Follow-up plates (0.64 uM - 10 mM) 2b; Control; 46 nL; ATA ([…] - 10 mM) 3; Time; 10 min; incubation at room temperature 4; Reagents; 1 uL; [4x] 250 nM DJC20 / 250 nM DJC23 [Substrate] 5; Time; 4 hr; incubation at room temperature 6; Reagent; 4 uL; [2x] 250 mM NaOH 7; Time; 15 sec; centrifuge at 1000 rpm 8; Time; 30 min; incubation at room temperature 9a; Detection; fluorescence (Read 1: AID); EnVision (PerkinElmer) plate reader, 540 excitation and 590 emission filters 9b; Detection; fluorescence (Read 2: UDG); EnVision (PerkinElmer) plate reader, 560 excitation and 665 emission filters NOTES (numbers refer to sequence above) 1a; Reagents were dispensed in a medium-binding black solid-bottom Greiner plates (789176F) using a BioRptr liquid dispenser. Dispense 3 uL of [4/3x] 1 uM AID (provided by Kohli lab) and [4/3x] 2 U/mL UDG (NEB M0280L) into columns 1, 2, 5 to 48. 1b; Dispense 3 uL of [4/3x] 2 U/mL UDG into column 3. 1c; Dispense 3 uL of [4/3x] 1 uM AID into column 4. 2a; Compound (7-points [uM]: 0.64; 3.2; 16; 80; 400; 2,000; 10,000; […]) double pin-transferred (Dip Factor = 2) using the Kalypsys (Wako USA) pintool equipped with a 1536 pinhead for a final concentration range of 7.32 nM - 114 uM. 2b; 10 mM Aurintricarboxylic Acid (Sigma A1895) (ATA, 8-point, n = 2, 1:2.5 dilution in column 2) double pin-transferred (Dip Factor = 2) using the Kalypsys (Wako USA) pintool equipped with a 1536 pinhead for a [final] range of 186 nM - 114 uM. 3; Room temperature incubation. 4; Dispense 1 uL of substrate mixture from the Kohli lab [4x] […] DJC20 and [4x] 250 nM DJC23 into columns 1 to 48 . 5; Room temperature incubation. 6; Dispense 4 uL of substrate mixture [2x] 250 mM NaOH into columns 1 to 48. 7; Centrifugation step to remove bubbles. […]

Chain of Single-stranded DNA cytosine deaminase (Homo sapiens) (Q9GZX7 whole entry, looked up): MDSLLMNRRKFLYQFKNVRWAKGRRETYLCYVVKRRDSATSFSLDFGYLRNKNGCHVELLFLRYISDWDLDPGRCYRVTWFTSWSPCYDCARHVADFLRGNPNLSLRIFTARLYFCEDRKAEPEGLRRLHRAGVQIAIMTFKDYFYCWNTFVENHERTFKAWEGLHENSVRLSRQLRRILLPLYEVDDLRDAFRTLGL

Compound	Potency	activity, negative = inhibition
O=C(O)C1=CC(=C(c2ccc(O)c(C(=O)O)c2)c2ccc(O)c(C(=O)O)c2)C=CC1=O	2240 nM (active)	
Cc1noc(C)c1CCSc1nc(-c2ccccc2)nc2cc(=O)[nH]n12		-15.9%
Cn1ccnc1CCSc1nc(-c2ccccc2)nc2cc(=O)[nH]n12		-3.59%
O=c1cc2nc(-c3ccccc3)nc(SCCN3CCC(F)(F)CC3)n2[nH]1		-9.2%
O=c1cc2nc(-c3ccccc3)nc(SCCCn3ccnc3)n2[nH]1		-1.78%
CN1CCN(CCCSc2nc(-c3ccccc3)nc3cc(=O)[nH]n23)CC1		-1.4%
O=c1cc2nc(-c3ccccc3)nc(SCCCc3ccncc3)n2[nH]1		-7.64%
